miR-122 sensor: miR-122 Renilla sensor signal increase in Huh7, primary screen, miR-122 inhibitor project, cell-based, single point, plate reader | Huh7 miR-122 Renilla luciferase sensor, 48 h; neutral wells = 0, positive control = 100 | activation (reporter increase), % at 12.5 µM | 0.3% of 340,000 active;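 active means mean replicate activation score at least 90 and every replicate individually at or above 90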;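 further: higher luciferase means less miR-122 activity so hits act as miR-122 inhibitors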
PAX8 reporter: inhibitors of PAX8-driven TPO luciferase reporter, primary screen, RMG-I cells, single concentration; SteadyGlo, 24 h; inhibition, % at 12.6 µM; 1.2% of 360,000 active;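 active means mean replicate inhibition at least 60% with every replicate also reaching 60%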;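 further: luciferase light reporting Pax8 driven TPO promoter activity; plate controls were median of neutral control wells for no effect and mitoxantrone controls for full effect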
Env fusion inh: inhibitors of HIV-1 Env-driven cell-cell fusion, primary screen, HeLa-JRFL effector, CEM21 target cells, luciferase; inhibition, % at 12.3 µM; 1.1% of 360,000 active;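 active means mean replicate inhibition score of at least 50 and every replicate individually at or above 50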;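 further: 0% = plate neutral controls and 100% = maraviroc near 300 nM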
EWS-Fli inh: EWS/Fli-driven NR0B1 reporter inhibitors, primary screen, A673 cells, NR0B1 luciferase, luminescence, MLPCN library; viability-normalised; inhibition, % at 12.6 µM; 0.67% of 350,000 active; AID 651661, 2012;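 active means mean inhibition of at least 50% after viability correction, with every replicate also passing that limit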;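 further: firefly luciferase signal divided by Alamar Blue viability fluorescence both relative to DMSO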
GSIS activator: GLuc luminescence reporter in INS-1E cells, primary screen for activators of glucose-dependent secretion of insulin; 0.61% of 370,000 active; INS-1E GLuc reporter insulin secretion, 2-3 h; activation, % at 16.6 µM;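 active means lowest replicate activation of at least 40%, so every replicate reaches that level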;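 further: 0% = median of neutral control wells and 100% = median of IBMX positive control wells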
C2C12 statin: suppressors of statin myotoxicity in C2C12 myotubes, primary screen, cell-based, single point, plate reader | C2C12 myotubes + simvastatin, ATP luminescence, 48 h; scaled: DMSO 0, geranylgeraniol control 100 | rescue of ATP level, % at 7.49 µM | 0.78% of 330,000 active | AID 602340, 2012;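 active means mean ATP rescue above about 67%, or every replicate alone reaching that limit, limit read from the data, passing the limit was not always enough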;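 further: myotubes were challenged with 10 µM simvastatin during compound exposure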
An asterisk follows results filed as active; ? = inconclusive; nt = no result given; [ ] = remark or other dose. A selection: hits, their analogues and other compounds. The true share with any hit is near 3.1%.

SMILES	miR-122 sensor	PAX8 reporter	Env fusion inh	EWS-Fli inh	GSIS activator	C2C12 statin
COc1ccc(C2(NC(C)=O)CCN(C(=O)c3cccs3)CC2)cc1	-6.1	nt	nt	nt	1.0	98.8*
C[C@H]1CN([C@@H](C)CO)C(=O)Cc2cc(NS(=O)(=O)c3ccc(Cl)cc3)ccc2O[C@H]1CN(C)Cc1ccc(C(=O)Nc2ccccc2N)cc1	nt	24.7	nt	9.3	-4.4	nt
C[C@@H]1CN([C@H](C)CO)C(=O)Cc2cc(NC(=O)Nc3ccc(F)cc3)ccc2O[C@H]1CN(C)C(=O)Nc1ccc(C(F)(F)F)cc1	-1.9[16.7 µM]	80.4*	-5.9[16.7 µM]	27.2	-15.3	3.3
O=C(C[C@@H]1C[C@@H]2c3cc(NC(=O)NC4CCCC4)ccc3O[C@@H]2[C@@H](CO)O1)NCCc1ccccc1	1.4[16.7 µM]	9.1	-12.5[16.7 µM]	5.0	0.5	-4.5
CCN1CCN(c2ccc(NC(=O)Cc3ccccc3)cc2)CC1	31.0	nt	nt	nt	nt	104.5*
C[C@@H]1CN([C@H](C)CO)C(=O)c2cc(NC(=O)Nc3ccc(F)cc3)ccc2O[C@H]1CN(C)S(=O)(=O)c1ccc(F)cc1	-2.7[16.7 µM]	nt	3.7[16.7 µM]	-7.4	0.5	0.9
Cc1ccccc1-c1ccc(C2[C@@H]3CN(Cc4cccnc4)C[C@H]2N3)cc1 (some centres not stated)	nt	-12.0	nt	-6.3	-0.1	nt
C[C@H]1CCCCO[C@@H](CN(C)Cc2ccccc2)[C@@H](C)CN([C@@H](C)CO)C(=O)c2cc(NC(=O)Nc3cccc4ccccc34)ccc2O1	-6.6[16.7 µM]	30.6	109.9*[16.7 µM]	?	-23.4	nt
N#CCc1nn(-c2ccccc2)c2ncnc(N)c12	nt	-15.8	-70.0	-1.9	71.4*	nt
CC1CCCC=CC2CC(OC(=O)CN(C)C)CC2C(O)C=CC(=O)O1 (configuration not stated)	-1.5	114.8*	62.4*	62.7*	nt	nt
COC(=O)c1sc(NC(=O)c2ccncc2)nc1C	-4.1	-4.2	-16.5	-5.0	12.8	-4.2
CCCNC(=O)N1C[C@@H](O)COC[C@H]2O[C@@H](CC(=O)NCc3ccc(Cl)c(Cl)c3)CC[C@@H]21	-4.4[16.7 µM]	6.6	18.9[16.7 µM]	-7.4	2.8	-1.0
C[C@@H]1CN([C@@H](C)CO)C(=O)CCCn2nncc2CO[C@H]1CN(C)C(=O)Nc1ccc(-c2cccs2)cc1	-2.1	84.4*	5.8	-1.1	7.2	2.4
COc1ccc(COC(=O)c2cc([N+](=O)[O-])ccc2N2CCOCC2)cc1F	12.2	96.0*	nt	49.2	-8.2	-34.3
C=CCSc1nc(=O)n2ccc(C)cc2n1	-24.7	-12.1	5.9	-13.5	-2.2	-7.1
CC(=O)Nc1ccc(CNc2ncnc3ccc(-c4c(C)noc4C)cc23)cc1	-14.7	-178.2	24.1	69.7*	-26.0	-5.1
Cc1ccc(S(=O)(=O)Nc2ccc(-n3cnnn3)cc2)c(C)c1	148.7*	-9.8	nt	3.3	11.2	1.6
COc1cc(N(C)C)ccc1C=c1c2ccccc2n2c1cc(-c1ccccc1)[n+]2C	-7.0	88.3*	5.5	36.0	-42.7	nt
C[C@H]1CN([C@@H](C)CO)C(=O)Cc2cc(NC(=O)Cc3ccccc3)ccc2O[C@H]1CN(C)C(=O)Nc1ccc2c(c1)OCO2	-6.1[16.7 µM]	-6.9	6.4[16.7 µM]	-7.0	-7.9	-16.4
O=C(NC(=S)Nc1cccc2[nH]ncc12)c1ccccc1	-8.9	-171.9	4.0	-46.0	158.6*	4.4
CC(C)NC(=O)N[C@@H]1C=C[C@H](CC(=O)NCCCN(C)C)O[C@@H]1CO	4.1[16.7 µM]	-4.8	-10.1[16.7 µM]	3.1	9.8	-15.9
COc1ccc(-c2cc(-c3ccccc3)c(C#N)c(S(C)=O)n2)cc1 (configuration not stated)	4.9	75.5*	-84.5	nt	nt	9.3
O=C(CSc1c[nH]c2ccccc12)NC1CCCC1	3.0	11.0	14.7	19.8	29.3	3.1
Cc1ccc(C)c(S(=O)(=O)N/N=C/c2ccc(F)cc2)c1	nt	11.4	9.0	8.0	-35.7	nt
O=C(Nc1ccc(F)cc1)Nc1ccc2c(c1)[C@@H]1C[C@@H](CC(=O)N3CCCCC3)O[C@@H](CO)[C@@H]1O2	-5.0[16.7 µM]	13.2	-9.4[16.7 µM]	-16.1	-12.2	-1.6
SMILES	miR-122 sensor	PAX8 reporter	Env fusion inh	EWS-Fli inh	GSIS activator	C2C12 statin
CCCNC(=O)CSCc1nc(-c2ccc(SC)cc2)oc1C	nt	-3.2	15.4	17.7	-2.6	nt
COCC(=O)N(C)C[C@H]1Oc2cc(C#CCN(C)C)ccc2S(=O)(=O)N([C@H](C)CO)C[C@@H]1C	-1.6[16.7 µM]	nt	-9.2[16.7 µM]	-7.1	6.2	-5.8
CO[C@@H]1CN(C)C(=O)c2cc(NS(=O)(=O)CC(F)(F)F)ccc2OC[C@H](C)N(C(=O)c2ccc3c(c2)OCO3)C[C@H]1C	nt	4.3	nt	-6.0	-7.0	-16.1
Cc1ccnc(NC(=O)Nc2ccc(Br)cc2Cl)c1	nt	-200.1	-253.2	nt	132.9*	nt
CCOc1cc(/C=N/NC(=O)CCn2nc(C)cc2C)ccc1O	nt	-3.6	-1.5	-8.1	53.0*	nt
Cc1cc(C(=O)Nc2cccc3c2O[C@H](CN(C)Cc2ccc4c(c2)OCO4)[C@H](C)CN([C@@H](C)CO)C3=O)n(C)n1	2.1[16.7 µM]	-6.9	8.5[16.7 µM]	5.7	4.4	-12.3
N#C[C@@H]1[C@H](c2ccc(C#CC3CCCC3)cc2)[C@@H](CO)N1C(=O)Nc1ccc(F)cc1	nt	-2.5	-26.9[16.7 µM]	7.6	-39.9	14.0
CCOC(=O)N1CCN(C(=O)CNCc2cccs2)CC1	4.4	-1.8	-6.1	nt	nt	92.8*
Cc1ccc(S(=O)(=O)N(C)C[C@@H]2Oc3ncc(-c4ccccc4)cc3C(=O)N([C@@H](C)CO)C[C@H]2C)cc1	-7.5[16.7 µM]	nt	9.7[16.7 µM]	2.6	-34.0	7.5
O=C1N(Cc2ccccc2F)c2ccccc2C12OCCCO2	-6.4	nt	28.4	nt	24.8	120.1*
CCOc1ccc(CCNC(=O)Cn2ccc3ccccc3c2=O)cc1OCC	nt	12.5	0.0	-4.7	50.3*	nt
O=C(CCc1ccc(S(=O)(=O)NCc2ccccc2)cc1)NCc1ccco1	-0.4	156.5*	nt	-13.7	4.2	nt
COc1ccc(S(=O)(=O)N(C)C[C@@H]2Oc3ccc(NS(=O)(=O)c4ccc(Cl)cc4)cc3CC(=O)N([C@@H](C)CO)C[C@H]2C)cc1	-7.8[16.7 µM]	33.1	3.5[16.7 µM]	27.7	-16.0	73.2*
C=C1CC(Cn2cc(Br)c(=O)[nH]c2=O)(c2ccc(-c3ccccc3)cc2)OC1=O (configuration not stated)	nt	99.0*	42.4	53.3*	nt	nt
Cc1cnc(C)c(Nc2nc(C(N)Cc3ccc(C(F)(F)F)cc3)cs2)n1 (configuration not stated)	1.8	9.1	106.4*	15.5	-35.7	-11.9

Compound activity from PubChem.
